The source of these data is PubChem BioAssay.

Values without a mark were called inactive. Activity calls are given as the source filed them.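 Rule for the calls, unless noted: active = aptamer binding inhibition above 30%, about 3 SD of noise from non-fluorescent compounds; inactive = inhibition at or below 30%.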

The target in the first experiment is Beta-adrenergic receptor kinase 1 (Homo sapiens) (UniProt P25098). Briefly: GRK2 binders displacing RNA aptamer, biochemical, validation, human GRK2, bead flow cytometry (AID 488806). The following applies: bead-bound GRK2, FAM-aptamer displacement, at 10 µM, stronger effect = higher value.
Beta-adrenergic receptor kinase 1 (Homo sapiens), sequence (P25098 whole entry, looked up): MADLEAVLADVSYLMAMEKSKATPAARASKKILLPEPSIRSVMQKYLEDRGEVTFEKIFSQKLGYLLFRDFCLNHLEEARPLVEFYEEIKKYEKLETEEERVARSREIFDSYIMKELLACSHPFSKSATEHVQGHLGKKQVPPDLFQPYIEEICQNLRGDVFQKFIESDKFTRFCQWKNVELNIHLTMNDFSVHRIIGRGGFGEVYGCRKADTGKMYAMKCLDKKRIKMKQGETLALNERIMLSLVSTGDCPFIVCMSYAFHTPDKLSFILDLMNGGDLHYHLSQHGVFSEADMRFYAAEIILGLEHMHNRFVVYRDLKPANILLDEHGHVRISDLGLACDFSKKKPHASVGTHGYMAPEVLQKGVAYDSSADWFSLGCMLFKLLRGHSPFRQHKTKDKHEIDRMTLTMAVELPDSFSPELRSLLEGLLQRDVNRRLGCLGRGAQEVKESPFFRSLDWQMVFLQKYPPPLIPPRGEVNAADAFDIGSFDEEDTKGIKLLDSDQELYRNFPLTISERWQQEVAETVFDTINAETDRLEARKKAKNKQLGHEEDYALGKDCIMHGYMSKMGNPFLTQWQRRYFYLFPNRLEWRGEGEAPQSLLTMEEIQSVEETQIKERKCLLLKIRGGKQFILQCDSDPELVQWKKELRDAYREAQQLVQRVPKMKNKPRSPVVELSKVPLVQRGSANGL
Turning to `CCC(C)NCCOc1ccc(C(C)(C)c2ccccc2)cc1` (stereo not given), the aptamer binding inhibition was -5%.
Same read-out and setting: with `O=C(NCc1ccc(N2CCCC2=O)cc1)c1ccc(F)cc1` the figure was 3%; with `CC1(C)O[C@@H]2C[C@H]3[C@@H]4C[C@H](F)C5=CC(=O)CC[C@]5(C)[C@H]4[C@@H](O)C[C@]3(C)[C@]2(C(=O)CO)O1`, 37% (active); with `N/C(=N\OC(=O)CCCOc1ccc(Cl)cc1Cl)c1ccncc1`, -1%.
Same read-out and setting: the value for `COCCCN1C(=O)/C(=C\c2cccs2)C(C(=O)OC)=C1C` was 2%.
Same read-out and setting: the value for `Cc1ccc2nc(C)c3c(c2c1)OC(C(C)(Cl)Br)C3` (stereo not given) was 5%; that for `CC12COC3(C(=O)Nc4ccc(F)cc4)CC1CCC32C` (stereo not given) was 1%; that for `Cc1ccnc(NS(=O)(=O)c2ccc(N)cc2)n1` was -1%.
Turning to `CC1(C)CC(=O)c2cnc(NC(=O)C3CCCC3)nc2C1`, the aptamer binding inhibition is 6%.
As to `COc1ccc(CCN2CNc3c(c(=O)n(C)c(=O)n3C)C2)cc1OC`, the aptamer binding inhibition was -4%.
The same measure, in the same setting: with `O=C(O)CCCc1ccccc1` the figure was 5%; with `CCCNCC(O)COc1ccccc1C(=O)CCc1ccccc1` (stereo not given), 3%; with `COc1ccc(C(=O)O)cc1F`, 3%.
Still for that read-out and setting: the value for `COc1cc(C)nc(-n2nc(C)cc2OC)n1` was 1%; that for `CCCCCCC(=O)N(O)C1CC(=O)N(Cc2ccccc2)C1=O` (stereo not given) was 1%; that for `CC(=O)N1CCN(c2ccc(NC(=O)/C=C/c3ccccc3)cc2)CC1` was -3%.
The same measure, in the same setting: the value for `Cc1ccc(Nc2ncccc2C(=O)O)cc1C` was 2%.
Regarding `CCCCCCCC(=O)OCC(O)CO` (stereo not given), the aptamer binding inhibition was 3%.
In the case of `CSCCC(NC(C)=O)C(=O)Oc1ccc2c3c(c(=O)oc2c1)CCCC3` (stereo not given), the aptamer binding inhibition is 4%.
Still for that read-out and setting: with `CC(C)CN1CCN(Cc2ccc(C#CC(C)(C)O)cc2)CC1CCO` (stereo not given) the figure was 0%.
`Cc1nc(C2CC(=O)OC23CCCCC3)cs1` (stereo not given): the aptamer binding inhibition was 9%.
In the case of `CO[C@H]1C=CO[C@@]2(C)Oc3c(C)c(O)c4c(O)c(c(C=NN5CCN(C)CC5)c(O)c4c3C2=O)NC(=O)C(C)=CC=C[C@H](C)[C@H](O)[C@@H](C)[C@@H](O)[C@@H](C)[C@H](OC(C)=O)[C@@H]1C`, the aptamer binding inhibition is 3%.
On the same count and under the same terms, with `COc1cccc(-n2cc(CNCc3c(C(=O)N(C)C)nc4ccc(Cl)cn34)cn2)c1` the figure was 5%; with `S=C(c1ccc2c(c1)OCO2)N1CCCCC1`, -2%; with `CC(C)Oc1ccc2c(=O)c(-c3ccccc3)coc2c1`, 0%.
On the same count and under the same terms, the value for `CCn1cc(CN2N=C(C)CC2c2ccccc2)c(C)n1` (stereo not given) was 3%; that for `CCCCOc1ccc(C(=O)CCN2CCCCC2)cc1` was -1%; that for `NCCCC(N)(C(=O)O)C(F)F` (stereo not given) was 3%.
Regarding `C[N+](C)(C)CCOP(=O)([O-])OC[C@H](O)CO`, the aptamer binding inhibition is 1%.
Same read-out and setting: the value for `O=C(O)C1CCN(C(=O)COc2ccc3c4c(c(=O)oc3c2)CCC4)CC1` was 1%.
With `COc1ccc(OC)c(S(=O)(=O)N2CCCc3ccccc32)c1`, the aptamer binding inhibition was 5%.
Turning to `COc1ccc2[nH]c(=O)c3c(c2c1)OC(C)(C)C=C3`, the aptamer binding inhibition was 4%.
The same measure, in the same setting: with `CCN1CCN(C(=S)c2ccc(OC)cc2)CC1` the figure was 2%; with `C=CCOc1ccc(C(=O)CC)cc1OC`, 1%.
Still for that read-out and setting: the value for `CCc1cccc2c3c([nH]c12)C(CC)(CC(=O)O)OCC3` (stereo not given) was 1%.
On the same count and under the same terms, the value for `COc1ccc(OC(C)C(=O)Nc2ccccc2F)cc1` (stereo not given) was 0%; that for `CCCC(=O)Nc1ccccc1NC(C)=O` was 1%.
Regarding `O=C(O)CCCCCCNC(=O)c1cncc(O)c1`, the aptamer binding inhibition was 7%.
Still for that read-out and setting: the value for `COc1ccc(Br)cc1C(=O)Nc1ccc(C(=O)O)cc1` was 3%; that for `CC[N+]1(CC)CC2=Cc3ccccc3CC2C1` (stereo not given) was 2%.

The target of another experiment is Beta-2 adrenergic receptor (Homo sapiens) (UniProt P07550). Put plainly: beta2AR agonists driving receptor internalization, pilot screen, cell-based, FAP fluorogen, flow cytometry, validation set (AID 504459;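 active = percent response above 42, roughly 3 SD of non-fluorescent test compounds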;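 note: agonist-driven loss of surface beta2AR via internalization measured by FAP dye flow cytometry; reference of the scale not given here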). The following applies: Am2.2-beta2AR cells, FAP surface receptor flow cytometry; at 10 µM; stronger effect = higher value. In general terms: In flow cytometry, cells or beads pass a laser one at a time.
Beta-2 adrenergic receptor (Homo sapiens), sequence (P07550 whole entry, looked up): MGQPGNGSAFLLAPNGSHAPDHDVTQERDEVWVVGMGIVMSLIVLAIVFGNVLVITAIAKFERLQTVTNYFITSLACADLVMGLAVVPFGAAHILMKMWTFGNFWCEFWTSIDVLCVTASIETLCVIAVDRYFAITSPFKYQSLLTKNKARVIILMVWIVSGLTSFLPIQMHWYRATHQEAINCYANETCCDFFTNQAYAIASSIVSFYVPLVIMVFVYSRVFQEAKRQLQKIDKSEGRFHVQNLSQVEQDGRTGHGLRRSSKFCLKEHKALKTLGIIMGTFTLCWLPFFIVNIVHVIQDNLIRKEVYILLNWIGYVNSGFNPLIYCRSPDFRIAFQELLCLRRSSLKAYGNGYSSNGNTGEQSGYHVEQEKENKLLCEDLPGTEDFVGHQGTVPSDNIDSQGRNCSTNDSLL
On to `CCC(C)NCCOc1ccc(C(C)(C)c2ccccc2)cc1` (stereo not given), for which the response is 17.1%.
The same measure, in the same setting: the value for `O=C(NCc1ccc(N2CCCC2=O)cc1)c1ccc(F)cc1` was -6.33%; that for `CC1(C)O[C@@H]2C[C@H]3[C@@H]4C[C@H](F)C5=CC(=O)CC[C@]5(C)[C@H]4[C@@H](O)C[C@]3(C)[C@]2(C(=O)CO)O1` was 19%.
On the same count and under the same terms, the value for `N/C(=N\OC(=O)CCCOc1ccc(Cl)cc1Cl)c1ccncc1` was -12.7%; that for `COCCCN1C(=O)/C(=C\c2cccs2)C(C(=O)OC)=C1C` was -6.32%.
The same measure, in the same setting: with `Cc1ccc2nc(C)c3c(c2c1)OC(C(C)(Cl)Br)C3` (stereo not given) the figure was 23.5%.
As for `CC12COC3(C(=O)Nc4ccc(F)cc4)CC1CCC32C` (stereo not given), the response was -12.6%.
On the same count and under the same terms, with `Cc1ccnc(NS(=O)(=O)c2ccc(N)cc2)n1` the figure was 5.51%.
Turning to `CC1(C)CC(=O)c2cnc(NC(=O)C3CCCC3)nc2C1`, the response was -15.9%.
On the same count and under the same terms, the value for `COc1ccc(CCN2CNc3c(c(=O)n(C)c(=O)n3C)C2)cc1OC` was -3.69%; that for `O=C(O)CCCc1ccccc1` was -7.69%.
Still for that read-out and setting: with `CCCNCC(O)COc1ccccc1C(=O)CCc1ccccc1` (stereo not given) the figure was -7.14%; with `COc1ccc(C(=O)O)cc1F`, 3.73%.
On the same count and under the same terms, the value for `COc1cc(C)nc(-n2nc(C)cc2OC)n1` was -8.04%; that for `CCCCCCC(=O)N(O)C1CC(=O)N(Cc2ccccc2)C1=O` (stereo not given) was -3.98%.
Consider `CC(=O)N1CCN(c2ccc(NC(=O)/C=C/c3ccccc3)cc2)CC1`, for which the response was 3.43%.
`Cc1ccc(Nc2ncccc2C(=O)O)cc1C`: the response was 0.08%.
`CCCCCCCC(=O)OCC(O)CO` (stereo not given): the response is -8.74%.
The same measure, in the same setting: the value for `CSCCC(NC(C)=O)C(=O)Oc1ccc2c3c(c(=O)oc2c1)CCCC3` (stereo not given) was -6.44%; that for `CC(C)CN1CCN(Cc2ccc(C#CC(C)(C)O)cc2)CC1CCO` (stereo not given) was -11.4%.
Same read-out and setting: the value for `Cc1nc(C2CC(=O)OC23CCCCC3)cs1` (stereo not given) was -0.69%.
Consider `CO[C@H]1C=CO[C@@]2(C)Oc3c(C)c(O)c4c(O)c(c(C=NN5CCN(C)CC5)c(O)c4c3C2=O)NC(=O)C(C)=CC=C[C@H](C)[C@H](O)[C@@H](C)[C@@H](O)[C@@H](C)[C@H](OC(C)=O)[C@@H]1C`, for which the response is 9.39%.
On the same count and under the same terms, the value for `COc1cccc(-n2cc(CNCc3c(C(=O)N(C)C)nc4ccc(Cl)cn34)cn2)c1` was -6.24%.
The same measure, in the same setting: with `S=C(c1ccc2c(c1)OCO2)N1CCCCC1` the figure was -5.76%; with `CC(C)Oc1ccc2c(=O)c(-c3ccccc3)coc2c1`, 1.13%.
Same read-out and setting: with `CCn1cc(CN2N=C(C)CC2c2ccccc2)c(C)n1` (stereo not given) the figure was 7.08%.
Take `CCCCOc1ccc(C(=O)CCN2CCCCC2)cc1`: the response is 26.6%.
The same measure, in the same setting: with `NCCCC(N)(C(=O)O)C(F)F` (stereo not given) the figure was 5.08%; with `C[N+](C)(C)CCOP(=O)([O-])OC[C@H](O)CO`, 2.22%.
Still for that read-out and setting: with `O=C(O)C1CCN(C(=O)COc2ccc3c4c(c(=O)oc3c2)CCC4)CC1` the figure was -31%; with `COc1ccc(OC)c(S(=O)(=O)N2CCCc3ccccc32)c1`, 2.04%; with `COc1ccc2[nH]c(=O)c3c(c2c1)OC(C)(C)C=C3`, 5.61%.
For `CCN1CCN(C(=S)c2ccc(OC)cc2)CC1`, the response is 11.6%.
As for `C=CCOc1ccc(C(=O)CC)cc1OC`, the response was 2.91%.
Still for that read-out and setting: with `CCc1cccc2c3c([nH]c12)C(CC)(CC(=O)O)OCC3` (stereo not given) the figure was -0.16%; with `COc1ccc(OC(C)C(=O)Nc2ccccc2F)cc1` (stereo not given), 6.77%.
The same measure, in the same setting: the value for `CCCC(=O)Nc1ccccc1NC(C)=O` was 5.03%.
Regarding `O=C(O)CCCCCCNC(=O)c1cncc(O)c1`, the response was -25.8%.
Same read-out and setting: with `COc1ccc(Br)cc1C(=O)Nc1ccc(C(=O)O)cc1` the figure was -0.63%.
Still for that read-out and setting: with `CC[N+]1(CC)CC2=Cc3ccccc3CC2C1` (stereo not given) the figure was 0.79%.
